# Laboratory results as given in PubChem BioAssay (NCI).
# “And” between values parts separate entries of the source, which are not always exact repeats. Identical values can stand only once. The panel holds about 79,000 compounds, 15% with a hit somewhere; the sample as a whole holds those more often. Values without a mark were called inactive. The source made the active and inactive calls. Cut-off read from the data, not from the text of the source: active = growth inhibition above about 70%; inactive = the rest.
# Columns and labels:
# [1] = NCI Yeast Anticancer Drug Screen. Data for the rad50 strain (AID 155);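 note: 0% = growth of vehicle-only cultures of the same strain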; details: S. cerevisiae rad50 strain growth inhibition, active compounds read high; at 50.0 µM unless noted
# Method in brief: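 Compounds were tested on a yeast strain with an engineered DNA damage repair alteration; the reported value is growth inhibition normalised to vehicle treatment.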
# [2] = NCI Yeast Anticancer Drug Screen. Data for the mec2-1 strain (AID 157); details: S. cerevisiae mec2-1 strain, active compounds read high; at 50.0 µM unless noted
# Method in brief: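 Readout is yeast growth inhibition, normalised to vehicle-treated controls, in the mec2-1 strain exposed to compound.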
# [3] = NCI Yeast Anticancer Drug Screen. Data for the sgs1 mgt1 strain (AID 161);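 note: 0% = growth of cultures given vehicle only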; details: S. cerevisiae sgs1 mgt1 strain, active compounds read high; at 50.0 µM unless noted
# Method in brief: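 Percent growth inhibition was derived by comparing compound-exposed mutant yeast with vehicle-exposed cultures. The strain carries alterations in DNA damage repair.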
# [4] = NCI Yeast Anticancer Drug Screen. Data for the cln2 rad14 strain (AID 165);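 note: 0% = growth equal to vehicle treated cultures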; details: S. cerevisiae cln2 rad14 strain, active compounds read high; at 50.0 µM unless noted
# Method in brief: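 Relative to vehicle controls, growth inhibition of compound-treated cln2 rad14 yeast was recorded.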
# [5] = NCI Yeast Anticancer Drug Screen. Data for the bub3 strain (AID 167); details: S. cerevisiae bub3 mutant strain, active compounds read high; at 50.0 µM unless noted
# Method in brief: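 Growth of a checkpoint-deficient yeast mutant is measured after compound exposure. Values represent inhibition relative to vehicle.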
# [6] = NCI Yeast Anticancer Drug Screen. Data for the mlh1 rad18 strain (AID 175); details: S. cerevisiae mlh1 rad18 strain growth inhibition, active compounds read high; at 50.0 µM unless noted
# Method in brief: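 Test agents were incubated with a yeast strain of defined genotype (DNA damage repair defect). Inhibition of growth was derived by comparison with vehicle-exposed cultures.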
SMILES,growth inhibition [1],growth inhibition [2],growth inhibition [3],growth inhibition [4],growth inhibition [5],growth inhibition [6] [%]
C/C(=N\NC(=S)N1CCC(N2CCCCC2)CC1)c1ccccn1,83.8% (active),88.1% (active),88% (active),84.8% (active),86% (active),–
Cn1c2c(c3ccccc31)CCN(CCCCN1CCN(c3ccccc3)CC1)C2=O,3.8%,-17.5%,-36%,3.55%,-11.2%,–
O=C(Nc1ccc(Br)cc1)C(Br)C(Br)c1ccccc1 (stereo not given),98% (active),97.7% (active),98.6% (active),96.7% (active),97.8% (active),–
CN1C(=O)/C(=C2\SC(=O)N(CN3CCOCC3)C2=O)c2ccccc21,-6.1%,-32.9%,-40%,-7.55%,-39%,–
O=C(O)C1C2OC3C(OC(=O)C31)C2Br (stereo not given),-9.6% and 3.1%,6.75% and -15.9%,-8.9% and 2.25%,6.4% and -34.2%,-2.35% and 1.3%,–
CCCC(=O)CC(=O)C(F)(F)F.CCCC(=O)CC(=O)C(F)(F)F.CCCC(=O)CC(=O)C(F)(F)F.[Er],25%,10.8%,44.2%,-0.15%,-5.65%,50.1
CN1CC(c2ccccc2)C(O)(C2(c3ccccc3)CN(C)CC(c3ccccc3)C2=O)C(c2ccccc2)C1 (stereo not given),5.7%,7.25%,-30.4%,-6.7%,-17.4%,–
CC(=O)OC(C)COc1ccccc1 (stereo not given),23.1% and 5.6%,1.55% and -10.3%,2.05% and -4.55%,-31.2% and -6.8%,-17.1% and 8.8%,–
CCCc1ccc(C)c(CCC)c1O,-5.95%,-10.9%,-5.1%,-17.3%,-4.05%,4
CC1CCCCN1P(c1ccccc1)N1CCCCC1C (stereo not given),28.5%,16.9%,18.5%,24.1%,35%,–
O=C1CSC(c2ccc([N+](=O)[O-])cc2)N1c1ccc(-n2c(-c3ccccc3)nc3ccccc3c2=O)cc1 (stereo not given),2.5%,-10.2%,15.2%,-10.5%,30%,–
[O-][N+](CCO)(CCO)c1ncnc2nc[nH]c12,-2.35%,-12.7%,-0.45%,-8.9%,-63.7%,–
C=C1COC(O)(C2OCOC(C3CC(=O)NC(=O)C3)C2O)C1C (stereo not given),88% (active),91.2% (active),91.5% (active),89.8% (active),89.2% (active),–
O=C(CCl)Nc1cc2ccccc2oc1=O,21%,42.4%,20.6%,41%,5.45%,–
C/C(=N\NC(=S)N1CCCCCC1)c1nccnc1C,85.7% (active),90.5% (active),89.7% (active),86.5% (active),87.4% (active),–
COc1c(OC(C)=O)c(OC(C)=O)cc2c1-c1ccc(SC)c(=O)cc1C(NC(C)=O)CC2 (stereo not given),23.2%,3.5%,-28.8%,-24.6%,-33.8%,–
CC(=O)O[C@H]1C(=O)[C@@]2(C)C(C(OC(=O)c3ccccc3)[C@]3(O)CC(OC(=O)[C@H](OC(=O)CCC(=O)O)C(NC(=O)c4ccccc4)c4ccccc4)C(C)=C1C3(C)C)C1(OC(C)=O)COC1C[C@@H]2OC(=O)CCC(=O)O (stereo not given in full),29.6%,-5.45%,-25.4%,-7.4%,-8.05%,–
Oc1cc(Cl)cc2cccnc12,87.8% (active),91.5% (active),88.8% (active),91.6% (active),90% (active),–
O=[n+]1c2c(n([O-])c3ccccc31)CCCCCCCCCC2,-52.6%,-1.95%,7.15%,-35.2%,0.95%,7.9
C/C(=N/N)c1ccc2[nH]c3c(C)cc([N+](=O)[O-])c(C)c3c2c1,16.9%,-6.9%,-22.9%,13.7%,3.65%,–
C/C(=N\NC(N)=O)c1ccc(Br)c2ccccc12,-19.1%,12.9%,-3.35%,4.05%,1.05%,–
CC(=O)NC(C(=O)O)C(C)C (stereo not given),6.4%,-0.75%,-4.55%,-4.2%,0.85%,6.7
CCOC(=O)C(C)NC(=O)NC12CC3CC(CC(F)(C3)C1)C2 (stereo not given),31.3%,10.6%,3.1%,6.35%,8.45%,–
COc1cc(-c2cc(=O)c3c(O)c(OC)c(OC)c(OC)c3o2)cc(OC)c1OC,-9.45%,-2.7%,-10.8%,-10%,-20.8%,–
C[Si](C)(C)OC1CC(=O)OC1n1cc(F)c(=O)[nH]c1=O (stereo not given),56.8%,81.6% (active),75.8% (active),-1.15%,21.8%,–
CC1=CSC2=NCCCCN12,-9.5%,2.3%,13.3%,8.55%,18.2%,16.1
